# Data published in PMC9838217, “Structure of SALL4 zinc finger domain reveals link between AT-rich DNA binding and Okihiro syndrome”.
# Substitutions are numbered along the chain they refer to.
# Experiments:
# Assay in all cases: HT-SELEX; high values mean tight binding
# Conditions in all cases: protein: recombinant; vector His6-GST; dsDNA, one strand shown
# SALL4 ZFC4 WT (HT-SELEX) = biological target: T1, SALL4 ZFC4 WT (HT-SELEX) (Mus musculus, UniProt Q8BX22 870-940)
# T1 sequence: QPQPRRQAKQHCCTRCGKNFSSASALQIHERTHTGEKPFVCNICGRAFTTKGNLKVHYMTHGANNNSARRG
# Outline: (§1)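 Binding signal is expressed as fold change in each canonical k-mer's read fraction over the initial random library. To obtain it, 1 µg of purified recombinant mouse SALL4 zinc finger cluster 4 (residues 870–940) was incubated for 10 min at room temperature with library DNA (1.5 µg first cycle, 200 ng later cycles) in 100 µl of 10 mM Tris–HCl pH 7.5, 50 mM NaCl, poly(dI-dC) and DTT. Ni2+ bead-captured complexes went through washing, PCR amplification and reselection for up to 6 cycles, in triplicate, before MiSeq sequencing and scanning for 6-mers.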
# [1] = biological target: T2, SALL4 ZFC4 R900W (HT-SELEX) (Mus musculus, UniProt Q8BX22 870-940, R900W)
# T2 sequence: T1 sequence with R31W
# Outline: as §1
# [2] = biological target: T3, SALL4 ZFC4 G921D (HT-SELEX) (Mus musculus, UniProt Q8BX22 870-940, G921D)
# T3 sequence: T1 sequence with G52D
# Outline: as §1
Sequence,binding signal (SALL4 ZFC4 WT (HT-SELEX)) [fold-change vs cycle 0],binding signal [1] [fold-change vs cycle 0],binding signal [2] [fold-change vs cycle 0]
TAGACA,1.18 ± 0.0561,1.3 ± 0.0829,1.28 ± 0.0805
AGAATC,1.3 ± 0.1,1.47 ± 0.0816,1.41 ± 0.128
AACTGT,1.31 ± 0.0453,1.39 ± 0.0174,1.34 ± 0.0563
AATTCA,2.33 ± 0.187,1.93 ± 0.125,1.77 ± 0.161
ACGTTC,0.7 ± 0.0339,0.844 ± 0.024,0.8714 ± 0.00795
AAAAGG,1.08 ± 0.0719,1.25 ± 0.064,1.18 ± 0.0579
TACCCA,0.781 ± 0.0395,0.882 ± 0.0184,0.886 ± 0.035
CTACAC,0.733 ± 0.0291,0.845 ± 0.0188,0.893 ± 0.0116
AGTCCG,0.333 ± 0.0345,0.404 ± 0.0391,0.533 ± 0.0458
TAATCA,2.37 ± 0.116,2.13 ± 0.0839,1.88 ± 0.168
GAAATA,2.68 ± 0.193,1.89 ± 0.115,1.72 ± 0.124
CTTAAC,1.38 ± 0.0537,1.58 ± 0.0426,1.42 ± 0.0747
GACATC,0.75 ± 0.0336,0.879 ± 0.011,0.967 ± 0.0135
CATTCG,0.667 ± 0.027,0.769 ± 0.0521,0.847 ± 0.0186
GACACC,0.393 ± 0.0241,0.461 ± 0.0351,0.593 ± 0.067
AAGCCT,0.633 ± 0.0294,0.72 ± 0.0269,0.848 ± 0.0353
GAGATA,1.52 ± 0.0868,1.54 ± 0.105,1.45 ± 0.133
ACCCCA,0.468 ± 0.0336,0.525 ± 0.0104,0.602 ± 0.0476
ATGGAA,1.5 ± 0.0823,1.48 ± 0.0671,1.36 ± 0.0808
CTATAG,1.37 ± 0.136,1.45 ± 0.0344,1.35 ± 0.128
AAGTTA,2.21 ± 0.185,2.17 ± 0.193,1.9 ± 0.254
GACGTC,0.306 ± 0.00649,0.386 ± 0.024,0.522 ± 0.0468
CGAGAA,0.725 ± 0.0428,0.818 ± 0.0294,0.857 ± 0.0383

Sequence,binding signal (SALL4 ZFC4 WT (HT-SELEX)) [fold-change vs cycle 0],binding signal [1] [fold-change vs cycle 0],binding signal [2] [fold-change vs cycle 0]
AACTAT,2.16 ± 0.123,1.96 ± 0.0882,1.76 ± 0.173
AACCCA,0.813 ± 0.0466,0.894 ± 0.0477,0.963 ± 0.0141
AATTGG,1.07 ± 0.0351,1.15 ± 0.0596,1.19 ± 0.036
GCATGA,0.7 ± 0.0187,0.753 ± 0.0226,0.824 ± 0.0395
GTAAAC,1.27 ± 0.0422,1.39 ± 0.0625,1.32 ± 0.0873
AAGGGA,0.928 ± 0.0784,1.09 ± 0.0682,1.03 ± 0.0363
CCACAG,0.371 ± 0.0258,0.424 ± 0.0221,0.535 ± 0.0512
TAAGGA,1.59 ± 0.0522,1.71 ± 0.0756,1.54 ± 0.114
CTATTC,1.3 ± 0.0236,1.46 ± 0.0185,1.39 ± 0.0918
AATTTC,2.1 ± 0.178,1.76 ± 0.0861,1.64 ± 0.101
AGCTAG,0.723 ± 0.0356,0.815 ± 0.0265,0.874 ± 0.021
AGCAAA,0.996 ± 0.0354,1.04 ± 0.0692,1.07 ± 0.0335
GATACA,1.33 ± 0.0706,1.39 ± 0.0615,1.37 ± 0.0715
CAAACG,0.563 ± 0.00697,0.704 ± 0.014,0.777 ± 0.055
ACGAGG,0.436 ± 0.0164,0.534 ± 0.018,0.618 ± 0.0579
CTATAA,2.19 ± 0.104,1.95 ± 0.0822,1.74 ± 0.119
GCTGAC,0.325 ± 0.00641,0.408 ± 0.0215,0.526 ± 0.0825
ATTATA,4.99 ± 0.594,2.65 ± 0.265,2.25 ± 0.311
AGGACG,0.361 ± 0.014,0.462 ± 0.00636,0.558 ± 0.0296
CACTCG,0.397 ± 0.0122,0.459 ± 0.00566,0.562 ± 0.0414
CTAGAA,1.25 ± 0.0695,1.37 ± 0.0276,1.3 ± 0.11
TACCGA,0.689 ± 0.0125,0.749 ± 0.0345,0.837 ± 0.0299
ACGTTG,0.659 ± 0.0218,0.753 ± 0.0161,0.822 ± 0.0177

Sequence,binding signal (SALL4 ZFC4 WT (HT-SELEX)) [fold-change vs cycle 0],binding signal [1] [fold-change vs cycle 0],binding signal [2] [fold-change vs cycle 0]
GCTATA,1.13 ± 0.0575,1.11 ± 0.0825,1.15 ± 0.0714
GCTACA,0.6 ± 0.0288,0.67 ± 0.0106,0.752 ± 0.0182
TAAAGA,2.04 ± 0.114,2.15 ± 0.111,1.82 ± 0.201
CTAAGC,0.7 ± 0.0291,0.793 ± 0.0207,0.857 ± 0.014
ACTTCT,1.44 ± 0.0317,1.64 ± 0.0808,1.45 ± 0.0874
ACTCAC,0.877 ± 0.0278,0.97 ± 0.0118,1.02 ± 0.0114
GTGGAA,0.745 ± 0.0414,0.83 ± 0.0233,0.871 ± 0.012
AGCAGG,0.42 ± 0.0145,0.478 ± 0.0232,0.561 ± 0.0608
CCTACG,0.357 ± 0.0238,0.443 ± 0.0174,0.524 ± 0.0668
ACCTTA,1.43 ± 0.0462,1.6 ± 0.0314,1.44 ± 0.0668
TATGCA,1.19 ± 0.0704,1.16 ± 0.0312,1.15 ± 0.0173
CCAATC,0.76 ± 0.0281,0.854 ± 0.0448,0.933 ± 0.0316
CCAGTA,0.785 ± 0.049,0.922 ± 0.0301,0.962 ± 0.0332
ACCACC,0.457 ± 0.039,0.514 ± 0.0309,0.616 ± 0.0424
GAAAAA,1.86 ± 0.136,1.6 ± 0.0749,1.47 ± 0.105
AAGAAG,1.4 ± 0.0333,1.63 ± 0.0977,1.45 ± 0.147
ATTTAC,1.95 ± 0.0871,1.9 ± 0.0674,1.69 ± 0.111
GAATGA,1.42 ± 0.0437,1.57 ± 0.0566,1.43 ± 0.0639
GCGTAA,0.494 ± 0.0275,0.556 ± 0.0061,0.651 ± 0.033
TCCCCA,0.461 ± 0.0365,0.533 ± 0.0451,0.593 ± 0.0323
ACACGT,0.75 ± 0.0296,0.89 ± 0.061,0.954 ± 0.0298
ATTGGC,0.461 ± 0.0252,0.5 ± 0.0137,0.665 ± 0.0716
AATATT,5.49 ± 0.414,2.54 ± 0.119,2.19 ± 0.255

Sequence,binding signal (SALL4 ZFC4 WT (HT-SELEX)) [fold-change vs cycle 0],binding signal [1] [fold-change vs cycle 0],binding signal [2] [fold-change vs cycle 0]
AATATA,4.74 ± 0.532,2.49 ± 0.212,2.16 ± 0.28
GAGCTA,0.677 ± 0.0225,0.747 ± 0.0353,0.858 ± 0.0136
CGATAA,1.17 ± 0.0894,1.19 ± 0.0909,1.15 ± 0.0473
CAGACA,0.66 ± 0.0364,0.798 ± 0.012,0.862 ± 0.0574
ACAGGG,0.493 ± 0.038,0.569 ± 0.0399,0.639 ± 0.0358
GCTACC,0.35 ± 0.0217,0.419 ± 0.0155,0.543 ± 0.0413
ACACCG,0.325 ± 0.0278,0.384 ± 0.0241,0.5 ± 0.0673
CCTTCG,0.394 ± 0.0327,0.487 ± 0.0246,0.582 ± 0.0265
GACCAC,0.381 ± 0.00949,0.448 ± 0.0299,0.55 ± 0.0669
CGATTA,1.16 ± 0.0473,1.17 ± 0.0726,1.18 ± 0.023
AGGCTA,0.619 ± 0.0154,0.751 ± 0.013,0.829 ± 0.0213
CTTCTA,1.36 ± 0.0301,1.53 ± 0.0956,1.4 ± 0.104
ATTCAC,1.32 ± 0.0734,1.45 ± 0.0876,1.38 ± 0.121
CTACAA,1.17 ± 0.0183,1.29 ± 0.0465,1.24 ± 0.0556
ATTCGG,0.592 ± 0.0176,0.669 ± 0.0177,0.753 ± 0.0617
AGTAAC,1.458 ± 0.009,1.62 ± 0.0372,1.49 ± 0.109
CGGAAC,0.339 ± 0.0284,0.417 ± 0.0399,0.524 ± 0.0677
AGGGTA,0.87 ± 0.0133,1 ± 0.0465,0.989 ± 0.0135
AAGCTC,0.631 ± 0.0495,0.76 ± 0.0539,0.866 ± 0.0327
ACTAGT,1.33 ± 0.0473,1.52 ± 0.0779,1.37 ± 0.106
AAATAA,3.25 ± 0.208,2.56 ± 0.166,2.14 ± 0.25
